Data taken from the supplement of paper PMC10849652.
Targets with a hit are over-represented here; the source holds about 7,900 in all. About 0.6% of all pairs of compound and target were hits.

Legend:
Assay in all cases: log2 fold change, soluble protein after heating vs DMSO (PISA); higher = thermal stabilisation; K562 cells, 10 uM, 30 min; active = over 0.2 and 3.5 SD of the protein, either way, in both replicates (recomputed)
saracatinib = compound: CN1CCN(CCOc2cc(OC3CCOCC3)c3c(Nc4c(Cl)ccc5c4OCO5)ncnc3c2)CC1 [saracatinib]
Summary of the method: (§1)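 Aliquots of K562 cells (2×10^6 cells/mL) treated with 10 μM compound for 30 min were heated for 3 min over 48°C-58°C. After pooling and extraction in PBS with 0.5% NP-40 at 4°C, soluble protein from a 21,000xg, 90 min spin was quantified by TMTpro 16plex LC-MS/MS with channel sums equalised. Thermal stability is expressed against control samples, from duplicates, as a log2 fold change.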

sotrastaurin = compound: CN1CCN(c2nc(C3=C(c4c[nH]c5ccccc45)C(=O)NC3=O)c3ccccc3n2)CC1 [sotrastaurin]
Summary of the method: as §1

alvocidib = compound: CN1CC[C@H](c2c(O)cc(O)c3c(=O)cc(-c4ccccc4Cl)oc23)[C@H](O)C1 [alvocidib]
Summary of the method: as §1

Tubastatin A = compound: CN1CCc2c(c3ccccc3n2Cc2ccc(C(=O)NO)cc2)C1 [Tubastatin A]
Summary of the method: as §1

[1] = compound: CNC(=O)C1=CC=CC=C1NC2=NC(=NC=C2Cl)NC3=C(C=C(C=C3)N4CCOCC4)OC
Summary of the method: as §1

defactinib = compound: CNC(=O)c1ccc(Nc2ncc(C(F)(F)F)c(NCc3nccnc3N(C)S(C)(=O)=O)n2)cc1 [defactinib]
Summary of the method: as §1

rucaparib = compound: CNCc1ccc(-c2[nH]c3cc(F)cc4c3c2CCNC4=O)cc1 [rucaparib]
Summary of the method: as §1

[2] = compound: CNc1nc(-c2ccc3c(N)n[nH]c3c2)cc(N2C[C@@H](C(=O)NC3CCCCC3)CC[C@H]2C)n1
Summary of the method: as §1

encorafenib = compound: COC(=O)N[C@@H](C)CNc1nccc(-c2cn(C(C)C)nc2-c2cc(Cl)cc(NS(C)(=O)=O)c2F)n1 [encorafenib]
Summary of the method: as §1

[3] = compound: COC(=O)[C@H](CCSC)NC(=O)C1=C(C=C(C=C1)NC[C@H](CS)N)C2=CC=CC=C2
Summary of the method: as §1

[4] = compound: COC1=CC=C(C=C1)CN2C=CC3=C2C=C(C=C3)C(=O)NO
Summary of the method: as §1

filanesib = compound: CON(C)C(=O)N1N=C(c2cc(F)ccc2F)S[C@@]1(CCCN)c1ccccc1 [filanesib]
Summary of the method: as §1

zotarolimus = compound: CO[C@H]1C[C@@H]2CC[C@@H](C)[C@@](O)(O2)C(=O)C(=O)N2CCCC[C@H]2C(=O)O[C@H]([C@H](C)C[C@@H]2CC[C@H](n3cnnn3)[C@H](OC)C2)CC(=O)[C@H](C)/C=C(\C)[C@@H](O)[C@@H](OC)C(=O)[C@H](C)C[C@H](C)/C=C/C=C/C=C/1C [zotarolimus]
Summary of the method: as §1

idasanutlin = compound: COc1cc(C(=O)O)ccc1NC(=O)[C@@H]1N[C@@H](CC(C)(C)C)[C@](C#N)(c2ccc(Cl)cc2F)[C@H]1c1cccc(Cl)c1F [idasanutlin]
Summary of the method: as §1

alisertib = compound: COc1cc(Nc2ncc3c(n2)-c2ccc(Cl)cc2C(c2c(F)cccc2OC)=NC3)ccc1C(=O)O [alisertib]
Summary of the method: as §1

[5] = compound: COc1cc2nc(-c3cc(F)ccc3O)nc(N[C@@H]3CNC[C@H]3C(C)(C)O)c2cc1OC
Summary of the method: as §1

gefitinib = compound: COc1cc2ncnc(Nc3ccc(F)c(Cl)c3)c2cc1OCCCN1CCOCC1 [gefitinib]
Summary of the method: as §1

[6] = compound: COc1cccc2cc(-c3nc([C@H]4CC[C@H](C(=O)O)CC4)n4ncnc(N)c34)[nH]c12
Summary of the method: as §1

lapatinib = compound: CS(=O)(=O)CCNCc1ccc(-c2ccc3ncnc(Nc4ccc(OCc5cccc(F)c5)c(Cl)c4)c3c2)o1 [lapatinib]
Summary of the method: as §1

pictilisib = compound: CS(=O)(=O)N1CCN(Cc2cc3nc(-c4cccc5[nH]ncc45)nc(N4CCOCC4)c3s2)CC1 [pictilisib]
Summary of the method: as §1

Measured: log2 fold change

DDX5 (UniProt P17844)
Chain of UniProt P17844 (P17844 whole entry, looked up): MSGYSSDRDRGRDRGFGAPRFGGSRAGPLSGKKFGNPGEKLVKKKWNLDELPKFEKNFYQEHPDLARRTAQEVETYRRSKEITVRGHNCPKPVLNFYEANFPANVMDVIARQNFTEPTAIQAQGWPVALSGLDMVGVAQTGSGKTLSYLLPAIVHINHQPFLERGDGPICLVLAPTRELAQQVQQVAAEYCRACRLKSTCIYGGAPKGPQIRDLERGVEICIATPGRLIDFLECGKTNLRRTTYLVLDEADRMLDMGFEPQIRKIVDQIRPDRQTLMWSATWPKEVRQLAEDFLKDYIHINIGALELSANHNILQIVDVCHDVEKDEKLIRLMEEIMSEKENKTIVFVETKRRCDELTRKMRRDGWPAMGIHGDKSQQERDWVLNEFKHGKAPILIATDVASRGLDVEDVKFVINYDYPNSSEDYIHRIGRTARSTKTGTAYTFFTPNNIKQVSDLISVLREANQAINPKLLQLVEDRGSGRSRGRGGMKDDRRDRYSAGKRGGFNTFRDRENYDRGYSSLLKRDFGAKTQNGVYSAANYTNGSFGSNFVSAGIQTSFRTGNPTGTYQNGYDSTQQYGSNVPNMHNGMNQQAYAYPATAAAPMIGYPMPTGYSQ
inactive: saracatinib -0.055 | sotrastaurin -0.206 | alvocidib -0.07 | Tubastatin A 0.041 | [1] 0.025 | defactinib -0.206 | rucaparib -0.075 | [2] -0.021 | encorafenib 0.14 | [3] -0.085 | [4] 0.118 | filanesib 0.013 | zotarolimus 0.062 | idasanutlin 0.024 | alisertib 0.006 | [5] 0.088 | gefitinib 0.031 | [6] 0.004 | lapatinib 0.02 | pictilisib 0.097

DHRS3 (UniProt O75911)
Chain of UniProt O75911 (O75911 whole entry, looked up): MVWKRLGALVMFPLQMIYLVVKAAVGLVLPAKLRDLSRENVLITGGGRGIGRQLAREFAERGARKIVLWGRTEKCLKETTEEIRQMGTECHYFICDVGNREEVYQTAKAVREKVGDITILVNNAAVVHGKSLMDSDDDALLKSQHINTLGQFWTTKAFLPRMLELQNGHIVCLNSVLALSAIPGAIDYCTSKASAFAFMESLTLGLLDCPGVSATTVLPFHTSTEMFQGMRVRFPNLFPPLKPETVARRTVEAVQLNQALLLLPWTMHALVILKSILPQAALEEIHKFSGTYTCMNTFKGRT
inactive: saracatinib -0.022 | sotrastaurin -0.008 | alvocidib 0.001 | Tubastatin A -0.042 | [1] 0.044 | defactinib 0.077 | rucaparib -0.04 | [2] -0.016 | encorafenib 0.004 | [3] 0.027 | [4] 0.13 | filanesib -0.009 | zotarolimus -0.056 | idasanutlin -0.107 | alisertib 0.008 | [5] 0.031 | gefitinib 0.067 | [6] 0.021 | lapatinib 0.065 | pictilisib 0.019

DMXL1 (UniProt Q9Y485)
Chain of UniProt Q9Y485 (Q9Y485 whole entry, looked up): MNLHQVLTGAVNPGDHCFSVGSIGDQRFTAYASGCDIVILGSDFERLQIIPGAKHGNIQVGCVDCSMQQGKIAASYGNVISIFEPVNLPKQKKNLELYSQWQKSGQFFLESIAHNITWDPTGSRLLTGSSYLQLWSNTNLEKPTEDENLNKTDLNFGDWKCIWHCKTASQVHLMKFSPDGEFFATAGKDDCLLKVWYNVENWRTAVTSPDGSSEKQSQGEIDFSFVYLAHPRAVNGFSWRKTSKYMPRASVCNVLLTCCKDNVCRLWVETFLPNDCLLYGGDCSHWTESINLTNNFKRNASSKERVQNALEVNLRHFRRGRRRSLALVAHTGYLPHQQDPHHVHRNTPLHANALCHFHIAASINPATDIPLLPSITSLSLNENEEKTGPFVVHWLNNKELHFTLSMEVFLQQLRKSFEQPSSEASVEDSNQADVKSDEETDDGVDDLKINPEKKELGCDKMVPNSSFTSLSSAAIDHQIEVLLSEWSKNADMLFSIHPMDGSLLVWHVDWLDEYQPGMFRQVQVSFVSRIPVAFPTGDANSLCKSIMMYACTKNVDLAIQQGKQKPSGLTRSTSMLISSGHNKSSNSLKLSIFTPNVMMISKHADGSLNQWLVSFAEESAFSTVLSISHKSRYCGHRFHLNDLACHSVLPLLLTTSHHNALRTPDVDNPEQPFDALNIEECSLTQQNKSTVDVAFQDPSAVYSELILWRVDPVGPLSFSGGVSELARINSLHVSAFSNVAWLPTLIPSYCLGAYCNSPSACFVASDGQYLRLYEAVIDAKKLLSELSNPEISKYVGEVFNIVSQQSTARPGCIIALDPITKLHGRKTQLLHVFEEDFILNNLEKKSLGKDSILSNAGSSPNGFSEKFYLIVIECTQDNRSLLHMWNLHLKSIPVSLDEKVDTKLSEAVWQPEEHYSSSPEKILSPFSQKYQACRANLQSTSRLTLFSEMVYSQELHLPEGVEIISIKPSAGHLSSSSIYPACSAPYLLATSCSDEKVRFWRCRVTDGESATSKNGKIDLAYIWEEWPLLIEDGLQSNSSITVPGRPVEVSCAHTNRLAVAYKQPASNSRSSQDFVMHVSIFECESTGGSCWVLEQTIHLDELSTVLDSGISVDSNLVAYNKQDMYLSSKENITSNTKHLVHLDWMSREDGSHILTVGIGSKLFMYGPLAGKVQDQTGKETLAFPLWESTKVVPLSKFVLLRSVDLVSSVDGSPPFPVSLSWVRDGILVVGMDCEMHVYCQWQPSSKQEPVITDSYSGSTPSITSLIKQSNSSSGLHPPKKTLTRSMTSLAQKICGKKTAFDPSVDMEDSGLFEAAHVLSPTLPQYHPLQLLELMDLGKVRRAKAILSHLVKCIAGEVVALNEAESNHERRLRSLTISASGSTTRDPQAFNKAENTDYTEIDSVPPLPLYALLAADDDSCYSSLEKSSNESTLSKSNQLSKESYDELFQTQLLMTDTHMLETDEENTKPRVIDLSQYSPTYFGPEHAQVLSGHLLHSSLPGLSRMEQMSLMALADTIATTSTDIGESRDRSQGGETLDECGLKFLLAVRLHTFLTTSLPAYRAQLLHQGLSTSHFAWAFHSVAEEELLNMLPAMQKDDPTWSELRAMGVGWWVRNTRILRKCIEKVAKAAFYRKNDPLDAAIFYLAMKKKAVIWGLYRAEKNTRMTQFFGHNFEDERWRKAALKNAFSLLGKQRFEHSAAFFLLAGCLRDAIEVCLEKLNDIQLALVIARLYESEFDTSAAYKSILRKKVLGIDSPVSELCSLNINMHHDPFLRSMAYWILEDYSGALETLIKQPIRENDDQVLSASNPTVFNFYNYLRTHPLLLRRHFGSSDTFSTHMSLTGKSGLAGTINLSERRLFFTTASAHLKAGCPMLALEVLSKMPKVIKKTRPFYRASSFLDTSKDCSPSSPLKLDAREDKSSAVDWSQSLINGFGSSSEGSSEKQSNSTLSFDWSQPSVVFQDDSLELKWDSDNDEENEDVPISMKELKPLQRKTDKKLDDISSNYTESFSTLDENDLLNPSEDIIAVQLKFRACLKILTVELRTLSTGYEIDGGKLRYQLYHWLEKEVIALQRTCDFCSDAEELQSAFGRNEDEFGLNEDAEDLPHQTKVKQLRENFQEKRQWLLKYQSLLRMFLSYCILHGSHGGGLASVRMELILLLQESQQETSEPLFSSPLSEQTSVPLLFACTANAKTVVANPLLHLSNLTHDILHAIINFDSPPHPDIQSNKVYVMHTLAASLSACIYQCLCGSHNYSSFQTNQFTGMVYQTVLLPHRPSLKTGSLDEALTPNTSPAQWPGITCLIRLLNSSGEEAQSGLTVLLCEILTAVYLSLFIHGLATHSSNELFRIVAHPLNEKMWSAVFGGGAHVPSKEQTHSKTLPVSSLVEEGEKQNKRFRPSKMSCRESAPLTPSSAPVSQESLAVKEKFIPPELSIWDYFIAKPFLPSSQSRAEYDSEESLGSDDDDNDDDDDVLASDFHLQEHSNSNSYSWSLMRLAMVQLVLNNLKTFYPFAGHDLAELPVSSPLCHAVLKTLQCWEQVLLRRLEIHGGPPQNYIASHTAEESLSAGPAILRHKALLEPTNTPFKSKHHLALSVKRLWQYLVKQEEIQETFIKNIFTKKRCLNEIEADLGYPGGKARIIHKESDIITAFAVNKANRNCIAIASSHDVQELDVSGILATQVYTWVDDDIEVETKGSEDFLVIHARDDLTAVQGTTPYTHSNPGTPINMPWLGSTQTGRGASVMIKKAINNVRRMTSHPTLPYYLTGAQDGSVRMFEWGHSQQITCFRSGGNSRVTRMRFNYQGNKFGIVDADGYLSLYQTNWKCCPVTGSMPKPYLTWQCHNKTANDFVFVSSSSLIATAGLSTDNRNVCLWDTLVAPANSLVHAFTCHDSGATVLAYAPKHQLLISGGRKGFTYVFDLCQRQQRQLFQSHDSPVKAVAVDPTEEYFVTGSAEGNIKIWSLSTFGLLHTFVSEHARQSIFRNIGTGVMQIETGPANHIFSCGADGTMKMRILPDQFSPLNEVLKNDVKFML
inactive: saracatinib 0.014 | sotrastaurin 0.001 | alvocidib -0.068 | Tubastatin A -0.011 | [1] -0.065 | defactinib -0.035 | rucaparib 0.076 | [2] -0.017 | encorafenib 0.043 | [3] -0.047 | [4] 0.023 | filanesib 0.046 | zotarolimus -0.008 | idasanutlin -0.012 | alisertib -0.003 | [5] 0.02 | gefitinib -0.029 | [6] -0.003 | lapatinib -0.02 | pictilisib -0.015

DBNL isoform 3 (UniProt Q9UJU6)
inactive: saracatinib 0.04 | sotrastaurin -0.014 | alvocidib -0.07 | Tubastatin A 0.009 | [1] 0.01 | defactinib -0.106 | rucaparib -0.1 | [2] -0.05 | encorafenib 0.061 | [3] -0.004 | [4] 0.096 | filanesib 0.006 | zotarolimus -0.018 | idasanutlin 0.02 | alisertib 0.025 | [5] -0.002 | gefitinib 0.021 | [6] -0.016 | lapatinib 0.016 | pictilisib 0.027

ELOVL1 (UniProt Q9BW60)
inactive: saracatinib 0.015 | sotrastaurin 0.037 | alvocidib -0.011 | Tubastatin A -0.015 | [1] -0.223 | defactinib -0.029 | rucaparib 0.05 | [2] 0.017 | encorafenib -0.011 | [3] 0 | [4] -0.103 | filanesib -0.139 | zotarolimus -0.051 | idasanutlin -0.051 | alisertib 0.032 | [5] -0.084 | gefitinib -0.087 | [6] 0.032 | lapatinib -0.078 | pictilisib -0.046

DCAF16 (UniProt Q9NXF7)
Chain of UniProt Q9NXF7 (Q9NXF7 whole entry, looked up): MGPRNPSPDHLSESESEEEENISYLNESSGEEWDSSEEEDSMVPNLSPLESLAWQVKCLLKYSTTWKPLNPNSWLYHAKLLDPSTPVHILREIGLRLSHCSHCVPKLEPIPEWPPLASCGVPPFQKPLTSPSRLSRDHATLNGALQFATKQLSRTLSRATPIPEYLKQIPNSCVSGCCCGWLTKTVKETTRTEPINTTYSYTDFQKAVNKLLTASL
inactive: saracatinib -0.052 | sotrastaurin -0.036 | alvocidib -0.082 | Tubastatin A -0.006 | [1] 0.084 | defactinib -0.054 | rucaparib 0.033 | [2] -0.05 | encorafenib 0.004 | [3] -0.041 | [4] 0.065 | filanesib 0.077 | zotarolimus 0.035 | idasanutlin 0.037 | alisertib -0.07 | [5] 0.021 | gefitinib 0.022 | [6] 0 | lapatinib -0.168 | pictilisib 0.132

DCAF13 (UniProt Q9NV06)
Chain of UniProt Q9NV06 (Q9NV06 whole entry, looked up): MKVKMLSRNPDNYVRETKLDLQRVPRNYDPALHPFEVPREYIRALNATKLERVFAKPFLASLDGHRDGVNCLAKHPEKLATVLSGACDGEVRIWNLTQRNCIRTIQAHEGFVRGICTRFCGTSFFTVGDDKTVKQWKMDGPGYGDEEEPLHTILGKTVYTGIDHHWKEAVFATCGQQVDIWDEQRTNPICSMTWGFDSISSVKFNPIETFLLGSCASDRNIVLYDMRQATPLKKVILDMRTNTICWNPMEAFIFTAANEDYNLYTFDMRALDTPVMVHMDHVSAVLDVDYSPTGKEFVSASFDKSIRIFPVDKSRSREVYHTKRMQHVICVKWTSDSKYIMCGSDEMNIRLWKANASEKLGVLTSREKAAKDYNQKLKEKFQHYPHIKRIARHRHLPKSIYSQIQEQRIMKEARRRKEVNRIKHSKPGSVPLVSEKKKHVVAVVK
inactive: saracatinib -0.027 | sotrastaurin 0.001 | alvocidib 0.214 | Tubastatin A 0.094 | [1] 0.074 | defactinib 0.165 | rucaparib 0.19 | [2] 0.045 | encorafenib 0.07 | [3] 0.029 | [4] -0.083 | filanesib 0.333 | zotarolimus -0.01 | idasanutlin 0.17 | alisertib -0.067 | [5] -0.047 | gefitinib -0.063 | [6] -0.112 | lapatinib 0.083 | pictilisib -0.103

ERLIN1 (UniProt O75477)
Chain of UniProt O75477 (O75477 whole entry, looked up): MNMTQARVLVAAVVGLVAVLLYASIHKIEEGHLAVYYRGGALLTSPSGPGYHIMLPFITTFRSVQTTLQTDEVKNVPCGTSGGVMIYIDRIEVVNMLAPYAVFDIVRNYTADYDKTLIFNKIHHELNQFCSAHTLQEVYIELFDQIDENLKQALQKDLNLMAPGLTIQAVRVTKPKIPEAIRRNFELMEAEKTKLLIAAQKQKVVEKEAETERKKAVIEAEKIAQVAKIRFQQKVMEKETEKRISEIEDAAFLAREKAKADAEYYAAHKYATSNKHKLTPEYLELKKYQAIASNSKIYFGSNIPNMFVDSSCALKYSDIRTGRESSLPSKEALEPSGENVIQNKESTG
inactive: saracatinib 0 | sotrastaurin -0.072 | alvocidib 0.023 | Tubastatin A 0.029 | [1] -0.06 | defactinib 0.028 | rucaparib 0.072 | [2] -0.004 | encorafenib 0.105 | [3] -0.024 | [4] -0.013 | filanesib 0.031 | zotarolimus 0.037 | idasanutlin 0.128 | alisertib -0.092 | [5] -0.075 | gefitinib -0.051 | [6] -0.14 | lapatinib 0.006 | pictilisib -0.107
